Compound activity: PubChem BioAssay, National Center for Advancing Translational Sciences (NCATS)
Rows were chosen to be rich in hits. Some 5.9% of all compounds tested hit in one or more screens of this group.
TrxR1 substrate: qHTS Assay for Substrates of Mammalian Selenoprotein Thioredoxin Reductase 1 (TrxR1): qHTS; purified TrxR1 substrate turnover, NADPH consumption readout; Potency, µM (top dose mostly 114 µM), without a hit: at the highest dose activity change, negative = substrate turnover; 390,000 tested, 0.01% active; Thioredoxin reductase 1, cytoplasmic (Rattus norvegicus), O89049; note: potency is the fitted concentration of half-maximal effect; nearly all actives have a fitted effect of over 50% in size
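Rat TrxR1, dispensed at 90 nM, was prereduced with 400 uM NADPH (final) for 5 min at ~22 deg C, then incubated with compound 15 min before 400 uM selenite. A first-read NADPH fluorescence drop versus no-compound background flagged substrates.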
RORgamma inh: qHTS for inhibitors of ROR gamma transcriptional activity. 310,000 tested, 5.4% active. AID 2551, 2010. Potency, µM (series often up to 53.6 µM), for the others: at the highest dose activity change, negative = inhibition, usual class: inhibitors. Drosophila S2 Gal4-RORgamma UAS-luciferase reporter, 20 h. Nuclear receptor ROR-gamma (Mus musculus), P51450; note: potency is the fitted concentration of half-maximal effect; nearly all actives have a fitted effect of over 60% in size
Target sequence (P51450 whole entry, looked up, the tested form may be a part): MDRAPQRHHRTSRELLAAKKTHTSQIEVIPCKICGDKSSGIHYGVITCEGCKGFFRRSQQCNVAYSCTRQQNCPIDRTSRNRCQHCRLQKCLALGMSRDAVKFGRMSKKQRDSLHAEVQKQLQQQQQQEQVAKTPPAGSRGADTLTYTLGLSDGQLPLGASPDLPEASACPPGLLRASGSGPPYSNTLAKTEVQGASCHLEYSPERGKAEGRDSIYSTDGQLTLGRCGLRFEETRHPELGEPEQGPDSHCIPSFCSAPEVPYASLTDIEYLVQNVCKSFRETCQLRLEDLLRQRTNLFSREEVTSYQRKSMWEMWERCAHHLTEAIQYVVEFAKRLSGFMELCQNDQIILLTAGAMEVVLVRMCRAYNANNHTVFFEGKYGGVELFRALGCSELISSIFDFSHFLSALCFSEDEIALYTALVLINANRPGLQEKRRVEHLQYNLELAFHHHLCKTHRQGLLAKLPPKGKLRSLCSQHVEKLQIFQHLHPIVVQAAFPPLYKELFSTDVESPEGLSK
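Stable Schneider cell line, Gal4 DNA-binding domain fused to ROR gamma, UAS-luciferase. Cmpd 1 hr RT → CuSO4 700 uM final → 20 hr RT → luciferase reagent 10 min → luminescence.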
rTrxR1 inhibitor: qHTS Assay for Inhibitors of Mammalian Selenoprotein Thioredoxin Reductase 1 (TrxR1): qHTS | recombinant rTrxR1, NADPH fluorescence consumption, selenite substrate | Potency, µM (series often up to 114 µM), for the others: at the top dose activity change, negative = inhibition, usual class: inhibitors | 390,000 tested, 1% active; note: potency is the fitted concentration of half-maximal effect; nearly all actives have a fitted effect of over 65% in size
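Rat TrxR1 (90 nM in the dispensed reagent) was pre-reduced with 400 uM NADPH for 5 min at room temperature, then incubated with compound for 15 min. After 400 uM selenite was added, NADPH fluorescence (Ex 340/Em 450 nm) was followed for 8 min.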
Coupling enz: qHTS Assay for Inhibitors of Fructose-1,6-bisphosphate Aldolase from Giardia Lamblia: Coupling assay counterscreen; 290,000 tested, 0.67% active; AID 2472, 2010; coupling enzyme system counterscreen, AmpLite Red fluorescence; activity change, negative = inhibition, % at 58.2 µM, hits read low; in the data active = activity change below about -30%
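Counterscreen lacking aldolase: glyceraldehyde-3-phosphate coupling-enzyme reagent preincubated 10 min at RT with compound (at 57.5 uM final), then substrate/coupling system with AmpLite Red added; fluorescence read at 525/598 nm after 20 min RT.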
GALK inh: qHTS Assay for Inhibitors of Human Galactokinase (GALK). P51570. 270,000 tested, 0.007% active. Purified GALK, Kinase-Glo residual ATP luminescence. Potency, µM (titrated, usually from 57.5 µM), without a hit: top-dose activity change, negative = inhibition, most hits filed as inhibitors; note: potency is the fitted concentration of half-maximal effect
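Galactose (100 uM) and ATP (35 uM) were turned over by 5 nM GALK for 1 h at RT. Kinase-Glo Plus then converted the remaining ATP into a luminescent signal.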
Gal4-VP16 FLuc: VP16 counterscreen qHTS for inhibitors of ROR gamma transcriptional activity; Drosophila S2 Gal4-VP16 UAS-luciferase, luminescence, 20 h; Potency, µM (series often up to 53.6 µM), for inactives: at the highest dose activity, negative = inhibition, most hits filed as inhibitors; 310,000 tested, 3.5% active; AID 2546, 2010;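 note: Gal4-VP16 expression switched on by copper sulfate through the metallothionein promoter; potency is the fitted concentration of half-maximal effect; nearly all actives have a fitted effect of over 50% in size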
Starred values were filed as active, the others as inactive; ? = inconclusive; · = no result shown; [ ] = remark or other dose. Unless noted, calls come from the whole dose curve; as a rule, active = well fitted curve in the direction sought with a large enough effect; inconclusive = small, poorly fitted or top-dose-only effect, or another doubt; inactive = no such curve, though single readings can be large; an effect the other way counts as inactive or inconclusive. % is set by controls: 0 for no effect and ±100 for the full control effect.

SMILES	TrxR1 substrate	RORgamma inh	rTrxR1 inhibitor	Coupling enz	GALK inh	Gal4-VP16 FLuc
O=C(CSC1=NNC(c2ccccn2)S1)Nc1ccccc1 (stereo not drawn)	-2.0%	1µM*	?	-2.5	-1.6%	2.51µM*
CC(CC(=O)O)CC(=O)Nc1ccc(Br)cc1 (stereo not drawn)	4.2%[57.1 µM]	4.2%	14.4%[57.1 µM]	5.3	-1.9%	-1.1%
Cc1ccc(C(=O)OCn2ncc(Cl)c(Cl)c2=O)cc1	0.7%	24.6%	12.6µM*	-0.3	-10.3%	-12.3%
Cc1cnc(NC(=O)c2cc3ccccc3o2)s1	3.5%	6.31µM*	10.2%	-0.8	5.2%	12.6µM*
Cc1ccc(S(=O)(=O)CCC(=O)c2cccc([N+](=O)[O-])c2)cc1	10.9%[57.1 µM]	3.98µM*	?	0.0	-0.9%	5.01µM*
Cc1scc(C(=O)NNC(=S)NCC2CCCO2)c1C (stereo not drawn)	-9.6%	4.47µM*	-15.3%	0.4	-0.7%	-24.1%
COc1ccc(COC(=O)CCS(=O)(=O)c2ccc(C)cc2)cc1	-3.1%[57.1 µM]	·	7.6%	·	·	·
COc1ccccc1NC(=S)N(Cc1cccnc1)Cc1ccccc1Cl	-15.2%[57.1 µM]	?	18.8%[57.1 µM]	3.0	-2.3%	1.1%[10 µM]
COc1ccc(/C=N/Nc2nc(C)cc(-c3ccccc3)n2)cc1OC	-5.7%	11.2µM*	3.1%	4.4	0.2%	?
Cn1c(O)c(N=NC(N)=S)c2ccccc21	·	1.12µM*	·	·	·	3.16µM*
Cc1cc(OCc2nnc(SCC(=O)O)n2-c2ccccc2)ccc1Cl	-4.4%	3.3%	-9.7%	12.2	-0.6%	5.3%
C#CC(=O)N(c1cc(OC)ccc1OC)C(C(=O)NC1CCCC1)c1cccs1 (stereo not drawn)	-2.2%	4.47µM*	1µM*	-1.0	-2.0%	7.08µM*
COC(=O)c1nc(Cl)c(Cl)c(N)c1Cl	0.6%[57.1 µM]	-3.4%	16.4%[57.1 µM]	-0.1	5.4%	-3.0%
NC(=O)c1ccc(NC(=O)COC(=O)/C=C/c2ccc(Br)o2)cc1	-5.1%	·	44.7µM*	·	·	·
NC(=O)[C@@H]1CCCN1C(=O)[C@H](Cc1cnc[nH]1)NC(=O)[C@@H]1CCC(=O)N1	·	-6.6%[10 µM]	·	·	·	-7.8%
CCc1c(C)nc2ncnn2c1NCCc1ccc(OC)c(OC)c1	4.5%	?	11.2%	2.0	0.2%	1.6%
Cc1ccccc1C1C(C#N)=C2NC(=O)c3c(sc4c3CCCCC4)N2C2=C1C(=O)CC(C)(C)C2 (stereo not drawn)	·	-32.8%	·	-2.5	·	3.3%
COC(=O)CCCC1=CC2=CC(=O)C(C)(OC(=O)c3cccs3)C(=O)C2=CN1CCCOC(C)C (stereo not drawn)	-8.7%	10.7%	-12.9%	-30.9*	-1.4%	-0.1%
COC(=O)Cc1ccc2sc(-c3ccccc3)nc2c1	-1.4%	?	2.0%	-1.3	3.1%	15.8µM*
CCOc1ccc(NC(=O)NCCN2CCN(c3cc(Cl)ccc3C)CC2)cc1	-7.9%	·	-4.0%	·	·	·
Cn1cccc1CC(=O)NNC(=S)Nc1ccccc1Cl	2.0%	-25.7%	-15.8%	4.3	0.0%	-10.2%
Cc1ccc(-c2nc(C)c(C(=O)O)s2)cc1	-10.1%	8.91µM*	-11.2%	7.8	8.4%	?
CC1=NN(C(=S)Nc2ccccc2)C(c2ccccc2)C1 (stereo not drawn)	11.7%	12.6µM*	18.8%	-4.0	2.9%	?
CCOc1cc(CNC(C)(C)CO)cc(Br)c1OCc1ccc(Cl)cc1Cl	4.3%	?	0.0%	-4.2	-2.2%	?
CCc1cccc(C)c1NC(=O)c1cc(S(=O)(=O)N(Cc2ccc(C(=O)OC)cc2)Cc2ccc(OC)c(OC)c2)ccc1F	-1.3%[57.1 µM]	·	17.7%[57.1 µM]	·	·	·
SMILES	TrxR1 substrate	RORgamma inh	rTrxR1 inhibitor	Coupling enz	GALK inh	Gal4-VP16 FLuc
Cc1cccc(NC(=O)CCOc2ccccc2)c1C	0.8%	25.5%	4.4%[0.457 µM]	-3.5	-4.6%	-20.3%
CCCCCC(O)CCC(=O)NNC1=CC(=O)CC(C)(C)C1 (stereo not drawn)	1.6%[57.1 µM]	23.4%	-58.9%	-0.9	8.5%	5.7%
Cc1cc(Cl)ccc1OCC(=O)NNC(=O)c1cnccn1	3.9%[57.1 µM]	7.08µM*	8.7%	2.6	0.7%	?
COc1ccc(OC)c(S(=O)(=O)N2CCC(C(=O)NCCC3=CCCCC3)CC2)c1	-5.4%	?	-4.0%	-0.4	-3.3%	-11.8%
Cc1cc(Nc2cccc(Cl)c2)nc(NCc2ccccc2)n1	-2.4%	?	8.2%	-5.8	-4.6%	15.8µM*
O=C(Nc1ncn[nH]1)c1cccc(F)c1	6.0%[57.1 µM]	·	12.6%	·	·	·
CC(=O)NC(C)c1cc(Cl)c2cccnc2c1O (stereo not drawn)	-2.3%	·	13.1%	·	·	·
O=C(CSc1nnc(-c2cccs2)o1)NCc1ccco1	11.0%[57.1 µM]	-8.4%	17.8%[57.1 µM]	-0.4	0.7%	-11.3%
Cc1ccccc1-n1c(C)cc(/C=N/Nc2ccc([N+](=O)[O-])cn2)c1C	-9.5%	6.31µM*	0.0%	-1.5	-3.5%	5.62µM*
O=C(/C=C/c1c(Cl)cccc1Cl)N1CCN(c2ncccn2)CC1	2.0%[57.1 µM]	5.2%	7.0%[57.1 µM]	-4.1	-2.7%	-1.8%
CCNC(=S)N/N=C/c1cccc(OCc2c(F)cccc2Cl)c1	-12.1%	0.708µM*	-22.8%	-15.4	·	0.708µM*
CC(C)CCNC(=O)c1cccc(-n2cnc3cccnc32)c1	-8.9%	·	-11.1%	·	·	·
S=C(Nc1ccc(Cl)cc1)N(CCCN1CCOCC1)Cc1cccs1	-6.1%	12.6µM*	8.9%[57.1 µM]	-2.2	-0.4%	9.7%
Cc1c2c(nc3ccccc13)CCC(C(C)(C)C)C2 (stereo not drawn)	-3.5%[57.1 µM]	3.98µM*	-3.9%[57.1 µM]	-0.7	4.8%	?
COc1ccc(CNC(=O)c2ccc3c(c2)N(Cc2ccccc2)C(=O)c2ccccc2S3=O)cc1 (stereo not drawn)	2.8%	·	5.8%	·	·	·
COc1cc(C)c(NC(=S)Nc2cccc(Cl)c2C)cc1OC	1.9%	12.6µM*	6.9%	-3.4	1.2%	?
COC(=O)c1sccc1NC(=S)Nc1ccc(F)cc1	-2.8%	12.6µM*	-24.2%	-0.9	1.6%	?
CCCC[C@@H]1CNC(=S)N1CCCC	20.6%	2.82µM*	21.5%	1.2	0.7%	7.94µM*
